# Results published in the supplement of paper PMC11482750.
# ± gives the standard deviation of the averaged measurements.
# Compound: COC(=O)c1ccccc1O [methyl salicylate]
# Assay: control-subtracted net OSN firing rate; higher = stronger neuronal activation
# Conditions: odorant dilution (vol/vol): 1/100
# Summary of the method: (§1)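 Olfactory sensory neurons in palp or antennal sensilla of fed female flies aged 1–5 days were recorded by single sensillum recording. The flies were Scaptomyza species or D. melanogaster wild-type, mutant or at1 empty-neuron lines expressing Or42a homologs. Odorants diluted 1:100 vol/vol in mineral oil or dimethyl sulfoxide (20 μl on filter paper) were delivered as 1 s pulses into 16 ml/min filtered air, and spikes counted over 0.5 s starting 0.2 s after onset were background-subtracted, doubled and solvent-corrected. Values are replicate means.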
row,Target,control-subtracted net OSN firing rate [spikes/s]
1,S. flava pb3b-like,7.67 ± 26
2,S. pallida pb2a-like,6.33 ± 3.9
3,S. hsui pb3a-like,8 ± 8.1
4,S. hsui pb1b-like,-4.67 ± 8.6
5,S. hsui pb3b-like,1.33 ± 5.8
6,S. hsui pb1a-like,14.7 ± 17
7,S. flava pb1a-like,6.67 ± 15
8,S. hsui pb2b-like,103 ± 43
9,S. montana pb2a-like,6 ± 6.3
10,S. montana pb1b-like,7.67 ± 11
11,S. montana pb2b-like,106 ± 35
12,S. pallida pb2b-like,72 ± 19
13,S. montana pb3a-like,3.33 ± 9.9
14,Canton-S (D. melanogaster) pb3a,6.33 ± 7.3
15,S. pallida pb1b-like,1.33 ± 16
16,S. flava pb2b-like,111 ± 28
17,S. pallida pb3a-like,6.33 ± 15
18,Canton-S (D. melanogaster) pb2b,10.6 ± 10
19,S. montana pb1a-like,5.67 ± 11
20,Canton-S (D. melanogaster) pb2a,3.43 ± 3.4
21,Canton-S (D. melanogaster) pb3b,0.833 ± 6.5
22,S. flava pb2a-like,3 ± 8.7
23,Canton-S (D. melanogaster) pb1a,6.22 ± 13
24,S. montana pb3b-like,2.33 ± 11
25,S. hsui pb2a-like,6.33 ± 3.2
26,S. pallida pb1a-like,15.3 ± 34
27,S. flava pb1b-like,-5.33 ± 20
28,S. pallida pb3b-like,14.7 ± 24
29,S. flava pb3a-like,5.67 ± 12
30,Canton-S (D. melanogaster) pb1b,-3.78 ± 12

# Compound: COc1ccccc1O [guaiacol]
# Assay: as above
# Conditions: odorant dilution (vol/vol): 1/100
# Summary of the method: as §1
row,Target,control-subtracted net OSN firing rate [spikes/s]
1,S. flava pb3b-like,8.33 ± 15
2,S. pallida pb2a-like,6.67 ± 4.8
3,S. hsui pb3a-like,-5.33 ± 14
4,S. hsui pb1b-like,78 ± 26
5,S. hsui pb3b-like,-2.33 ± 4.5
6,S. hsui pb1a-like,16 ± 8.3
7,S. flava pb1a-like,4 ± 10
8,S. hsui pb2b-like,111 ± 23
9,S. montana pb2a-like,6 ± 6.6
10,S. montana pb1b-like,24.7 ± 14
11,S. montana pb2b-like,107 ± 49
12,S. pallida pb2b-like,75.7 ± 20
13,S. montana pb3a-like,-4.33 ± 12
14,Canton-S (D. melanogaster) pb3a,2.33 ± 8.2
15,S. pallida pb1b-like,8.67 ± 28
16,S. flava pb2b-like,121 ± 31
17,S. pallida pb3a-like,-11.7 ± 15
18,Canton-S (D. melanogaster) pb2b,145 ± 52
19,S. montana pb1a-like,26.3 ± 13
20,Canton-S (D. melanogaster) pb2a,6.86 ± 8.1
21,Canton-S (D. melanogaster) pb3b,-2.5 ± 6.4
22,S. flava pb2a-like,0 ± 13
23,Canton-S (D. melanogaster) pb1a,5.33 ± 8.1
24,S. montana pb3b-like,-1.67 ± 5.4
25,S. hsui pb2a-like,8 ± 7.5
26,S. pallida pb1a-like,42 ± 22
27,S. flava pb1b-like,9.67 ± 7.5
28,S. pallida pb3b-like,-12.7 ± 18
29,S. flava pb3a-like,-5.33 ± 6.2
30,Canton-S (D. melanogaster) pb1b,38 ± 29

# Compound: OCCc1ccccc1 [phenethyl alcohol]
# Assay: as above
# Conditions: odorant dilution (vol/vol): 1/100
# Summary of the method: as §1
row,Target,control-subtracted net OSN firing rate [spikes/s]
1,S. flava pb3b-like,2.67 ± 6.8
2,S. pallida pb2a-like,9.67 ± 8.8
3,S. hsui pb3a-like,-0.333 ± 7.4
4,S. hsui pb1b-like,-11 ± 8.7
5,S. hsui pb3b-like,-2.67 ± 5
6,S. hsui pb1a-like,29.7 ± 22
7,S. flava pb1a-like,82.7 ± 46
8,S. hsui pb2b-like,17.3 ± 21
9,S. montana pb2a-like,7.67 ± 14
10,S. montana pb1b-like,-7 ± 20
11,S. montana pb2b-like,18.3 ± 17
12,S. pallida pb2b-like,15 ± 11
13,S. montana pb3a-like,-3.33 ± 15
14,Canton-S (D. melanogaster) pb3a,7.67 ± 9.3
15,S. pallida pb1b-like,0.667 ± 14
16,S. flava pb2b-like,10 ± 17
17,S. pallida pb3a-like,-15.7 ± 12
18,Canton-S (D. melanogaster) pb2b,1.14 ± 10
19,S. montana pb1a-like,82.7 ± 34
20,Canton-S (D. melanogaster) pb2a,6.29 ± 5.3
21,Canton-S (D. melanogaster) pb3b,1.33 ± 8.5
22,S. flava pb2a-like,1.33 ± 4.7
23,Canton-S (D. melanogaster) pb1a,4 ± 8.7
24,S. montana pb3b-like,-3.67 ± 8.9
25,S. hsui pb2a-like,3.67 ± 9.2
26,S. pallida pb1a-like,23 ± 38
27,S. flava pb1b-like,-6 ± 20
28,S. pallida pb3b-like,-9.33 ± 19
29,S. flava pb3a-like,-3.33 ± 6.8
30,Canton-S (D. melanogaster) pb1b,4.67 ± 5.4
